FadD28 binding – M. tuberculosis FadD28 bisubstrate binding inhibition | FadD28 bisubstrate probe binding, fluorescence polarization | inhibition, % at 12.5 µM | 360,000 tested, 0.22% active; in the data active means inhibition above about 8.5%, passing the limit was not always enough; inconclusive means no clear call, values can overlap the other calls
PrP UTR inh – suppresses PrP 5' UTR mRNA reporter expression; cell-based PrP 5' UTR mRNA reporter, plate reader; inhibition, % (concentration not given with the values); 340,000 tested, 0.35% active; in the data active means inhibition above about 52%; further: 0 = median of the neutral control wells
BioA inh – inhibitors of Mycobacterium tuberculosis BioA enzyme. inhibition, % at 9.99 µM. AID 602481. 360,000 tested, 0.096% active. purified M. tuberculosis BioA enzyme, plate reader; in the data active means inhibition above about 40%; inconclusive means no clear call, values can overlap the other calls
PfHsp40 yeast – restores yeast growth despite PfHsp40 toxicity; S. cerevisiae expressing PfHsp40, growth rescue, ATP luminescence; growth rescue, % at 12.5 µM; 340,000 tested, 0.68% active; in the data active means growth rescue above about 28%, passing the limit was not always enough; inconclusive means no clear call, values can overlap the other calls;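 further: yeast W303a lacking pdr1 and pdr3 grown in galactose medium; growth measured after three days at 30 °C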
Yp Topo-I inh – inhibitors of Yersinia pestis topoisomerase I; 360,000 tested, 0.064% active; activity, % at 10 µM; Y. pestis Topo-I cleavage product accumulation, plate reader; AID 504884; in the data active means activity above about 50%, passing the limit was not always enough; inconclusive means no clear call, values can overlap the other calls
TcdB inh – TcdB glycohydrolase inhibition | P18177 | TcdB glycohydrolase enzymatic assay, plate reader | inhibition, % at 9.99 µM | 350,000 tested, 0.24% active | AID 652162; in the data active means inhibition above about 10%
PrP 5UTR single – prion 5' UTR mRNA inhibition, cherry-pick retest; shares compounds with PrP UTR inh; cell-based prion protein 5' UTR reporter, plate reader; inhibition, % at 2.5 µM; 1,100 tested, 48% active; AID 504592; in the data active means inhibition above about 54%; inconclusive means no clear call, values can overlap the other calls
Numbers without * were called inactive; ? = inconclusive; . = no result given; + = active, no number. Only some compounds are listed: those with a hit (about 1.2% of all), similar ones and a draw of the others.

SMILES	FadD28 binding	PrP UTR inh	BioA inh	PfHsp40 yeast	Yp Topo-I inh	TcdB inh	PrP 5UTR single
CN1\C(=C/C=C/C=C/C=[N+](C)C)C(C)(C)c2ccccc21	-5	-1	.	1	+	0	.
Cc1ccc(CNC(=O)CSc2ccc(-c3cccs3)nn2)cc1	-1	1	-3	0	-9	5	.
Cc1cc(N)nc(=O)n1C1CC(O)C(CO)O1 (stereo not given)	-1	59*	.	0	2	1	-7
CCC(=O)N(C)C[C@@H]1Oc2cc(C#CC3CC3)ccc2S(=O)(=O)N([C@H](C)CO)C[C@@H]1C	.	.	1	.	.	0	.
C[C@@H]1CN([C@H](C)CO)C(=O)c2cc(NC(=O)CCC(F)(F)F)ccc2O[C@@H](C)CCCCO[C@@H]1CN(C)CC1CCCCC1	.	.	-1	.	.	.	.
CN(C)c1ccc2c(c1)C(=NO)c1ccccc1-2	-1	68*	.	7	-20	.	-73
CN(C)c1ccc(C(=O)c2ccc(O)cc2O)cc1	-2	-64	-2	5	-4	.	.
CNCC(=O)O	-2	92*	-1	2	-4	1	8
Cc1ccccc1C(=O)N/N=C/c1ccc([N+](=O)[O-])s1	-2	26	-1	11	-11	.	.
COc1ccc(/C=N/NC(=O)c2[nH]c3ccc(Br)cc3c2-c2ccccc2)cc1	-1	68*	.	0	14	.	81*
COc1ccc(-c2ccc([C@H]3[C@@H](C#N)N(C(=O)NC4CCCC4)[C@@H]3CO)cc2)cc1	.	.	-5	.	.	-1	.
Cc1noc(C)c1COC(=O)Cc1ccc(Cl)cc1	0	-19	1	-1	12	.	.
Cc1noc(C)c1NC(=O)Nc1ccc2c(c1)C(=O)N([C@H](C)CO)C[C@H](C)[C@@H](CN(C)C(=O)Nc1ccc(F)cc1)OCCCC[C@H](C)O2	.	.	-1	.	.	0	.
O=C(COC(=O)CNS(=O)(=O)c1ccc2ccccc2c1)Nc1ccc2c(c1)OCO2	-4	-4	.	-1	14	-1	.
Cc1ccc(S(=O)(=O)Nc2ccc3c(c2)C(=O)N([C@H](C)CO)C[C@H](C)[C@H](CN(C)C(=O)Nc2c(C)noc2C)O3)cc1	.	.	-2	.	.	-1	.
COc1ccc2c(c1)C(C)=CC(C)(C)N2S(=O)(=O)c1ccc(NC(C)=O)cc1	-4	73*	-1	1	30	0	41
Cc1ccc(/C=C2\SC(=S)N(CCCC(=O)NNC(=O)c3ccccc3O)C2=O)cc1	-1	53*	-2	-1	0	1	75*
CC(C)(C)[S@@](=O)N1Cc2cc(C(=O)NCc3ccccc3F)nc(-c3cccc(-c4cccnc4)c3)c2[C@H]1CCO	.	.	8	.	.	1	.
CN(C)c1ccc(/C=N/N=C2/NC(=O)/C(=C/c3ccc([N+](=O)[O-])cc3)S2)cc1	-1	63*	-2	-1	0	.	31
COC(=O)c1cc(CNC(=O)c2ccccc2Cl)ccc1OC	-2	2	.	47*	-3	1	.
COC(=O)C1=NNC2(c3ccc(Cl)cc3)C(=O)N(c3ccc(Cl)cc3)C(=O)C12 (stereo not given)	1	-12	0	45*	6	.	.
Cc1cc(C(=O)CN2C(=O)c3ccccc3S2(=O)=O)c(C)n1CC1CCCO1 (stereo not given)	-4	88*	-1	0	-1	.	86*
COc1cc(/C=N/NC(=O)c2cc(-c3cccn3C)n[nH]2)cc(OC)c1OC	0	-61	1	1	0	.	.
C[C@@H]1CCCCO[C@@H](CN(C)C(=O)Nc2ccc(F)cc2)[C@@H](C)CN([C@@H](C)CO)C(=O)c2cc(NC(=O)Cc3ccccc3)ccc2O1	.	.	.	.	.	0	.
CO[C@H]1CN(C)C(=O)c2ccc(NC(=O)C3CC3)cc2OC[C@@H](C)N(C)C[C@@H]1C	.	.	-3	.	.	0	.
SMILES	FadD28 binding	PrP UTR inh	BioA inh	PfHsp40 yeast	Yp Topo-I inh	TcdB inh	PrP 5UTR single
O=C(O)CCN1C(=O)/C(=C/c2ccc(-c3nc4ccccc4s3)o2)SC1=S	?	-19	-1	-1	7	.	.
C=CC[n+]1c(-c2ccc(C)cc2)csc1Nc1ccc(NC(C)=O)cc1	-4	71*	.	2	29	0	59*
CCSc1n[nH]c(=S)s1	-2	77*	.	1	-12	0	-3
Cc1ccc2nc(-c3ccc4c(c3)OCCO4)cn2c1	-2	89*	1	4	0	26*	79*
COc1cccc2c1C(=O)c1c(O)c3c(c(O)c1C2=O)C[C@@](O)(C(=O)CO)C[C@@H]3O[C@H]1C[C@H](N)[C@@H](O)[C@H](C)O1	64*	75*	-11	11	-11	.	87*
O=C(c1cccc([N+](=O)[O-])c1)N1CCN(c2cccc(Cl)c2)CC1	-2	-40	.	0	19	.	.
CO[C@H]1CN(C)C(=O)c2ccc(NC(C)=O)cc2OC[C@@H](C)N(Cc2nccs2)C[C@@H]1C	.	.	-1	.	.	2	.
CCCCn1c(=O)c(C(=O)Nc2ncccc2C)c(O)c2ccccc21	-1	-1	0	?	33	1	.
CC(C)(C)c1ccc(-c2cc(N)n[nH]2)cc1	-2	64*	-2	0	0	0	?
COc1cccc2c1C(=O)c1c(O)c3c(c(O)c1C2=O)CC(O)(C(=O)CO)CC3OC1CC(N(C)C)C(O)C(C)O1 (stereo not given)	65*	86*	.	100*	-34	-22	95*
COc1ccc(/C=N/Nc2nnc(C)n2N)cc1OC	-1	76*	0	-1	-1	-2	-8
CC(=O)N(C)C[C@@H]1Oc2ncc(C#Cc3ccc(F)cc3)cc2C(=O)N([C@@H](C)CO)C[C@@H]1C	.	.	-2	.	.	1	.
CCOc1ccccc1N(CC(=O)Nc1cccnc1)S(=O)(=O)c1ccc(C)cc1	-6	54*	.	0	20	1	-17
CC(=O)c1c(C)[nH]c(C(=O)Nc2nc(C)cs2)c1C	-2	65*	-3	0	0	2	44
CN1CCN(c2ccc([N+](=O)[O-])c3no[n+]([O-])c23)CC1	1	79*	-33	5	-8	1	86*
CCCOc1ccc2cc(-c3ccccn3)c(=O)oc2c1	-3	78*	-1	0	-2	0	57*
COc1ccccc1-c1ccc2c(c1)O[C@@H](CN(C)C(=O)c1ccccc1)[C@@H](C)CN([C@@H](C)CO)S2(=O)=O	.	.	0	.	.	2	.
